Source: PubChem BioAssay

These compounds were tested on Inhibin beta A chain (activin A) (assay: small molecules binding activin A – biochemical, small-molecule microarray, 635 nm fluorescence scan, primary screen (AID 1107;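 note: mouse activin A protein probed at 4.33 µg/mL on printed slides; score merges bound-protein fluorescence near 667 nm with spot signal-to-noise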)). Settings: INHBA, higher = more signal.

SMILES | composite z-score
COCCOC(=O)N1C(=O)[C@@]2(c3cc(C#CCCO)ccc31)[C@H](C(=O)N1CCN(c3ncccn3)CC1)[C@H]1C(=O)O[C@H](c3ccccc3)[C@H](c3ccccc3)N1[C@@H]2c1ccccc1OCCO | 0.487
CS(=O)(=O)CCOC(=O)C1=CC(CCCO)=CC(c2ccc(CN3CCCC3)cc2)N(Cc2cc3c(cc2Br)OCO3)C=C1C(=O)OCCS(C)(=O)=O (stereo not drawn) | 1.29
CCOC(=O)[C@H]1CC=C2CC1C(=O)N1CCC[C@@H]1[C@@H]2O[Si](C)(C)C(C)(C)C (stereo partly drawn) | 0.928
COC(=O)[C@@]1(Cc2ccccc2)[C@H]2c3cc(C(=O)N4CCCC4)n(Cc4cccc5ccccc45)c3C[C@H]2CN1C(=O)c1ccccc1 | 1.07
CC(C)(C)OC(=O)CC[C@]1(C(=O)NCC(O)CO)COC(c2ccc(OCCCO)cc2)=N1 (stereo partly drawn) | 0.173
CCc1oc(CC[C@@H](CO)NC(=O)NCCn2cc(C3(O)CCCCC3)nn2)c(C(=O)OC)c1C(=O)OC | 0.289
COCCOC(=O)N1C(=O)[C@@]2(c3cc(C#Cc4ccc(OC)cc4)ccc31)[C@H](C(=O)N1CCCCCCC1)[C@H]1C(=O)O[C@H](c3ccccc3)[C@H](c3ccccc3)N1[C@@H]2c1ccc(OCCO)cc1 | 1.58
O=C(NCc1ccccc1)[C@@H]1c2ccccc2C(=O)N(CC23CC4CC(CC(C4)C2)C3)[C@H]1c1ccc(CO)cc1 | 0.147
COC(=O)[C@@]1(Cc2ccc(OC)cc2)[C@H]2c3cc(C(=O)N(C)C)n(Cc4cccc5ccccc45)c3C[C@H]2CN1C(=O)c1ccccc1 | 0.537
COc1ccc(C(O)C2C=CC3C(=O)N(c4ccccc4)C(=O)C3N2Nc2ccccc2F)cc1OCc1ccccc1 (stereo not drawn) | 1.35
COc1ccc(CCNC(=O)[C@@]2(C)c3ccccc3C(=O)N(Cc3cc(F)cc(C(F)(F)F)c3)[C@H]2c2ccc(CO)cc2)cc1 | -0.0094
O=C1OCCC/C=C\[C@H]2OC34C=CCN(CCN5CCOCC5)C(=O)[C@H]3N(CCCO)C(=O)[C@@H]4C12 (stereo partly drawn) | 0.576
COc1cc2c(cc1OC)CN(C(=O)[C@H]1[C@@H]3C(=O)O[C@@H](c4ccccc4)[C@@H](c4ccccc4)N3[C@@H](c3ccc(O)cc3)[C@]13C(=O)Nc1ccc(C#CC4=CCCCC4)cc13)CC2 | -0.301
C=CC[C@]12N=C(c3ccc(OCCCO)cc3)O[C@H]1c1ccccc1N(Cc1ccccc1)C2=O | 0.897
CN1C(=O)C2C=CC(C(O)c3ccccc3)N(Nc3ccccc3)C2C1=O (stereo not drawn) | 0.918
COc1ccc([C@H]2C[C@H]3C(Br)=C[C@@H]2C(=O)[C@]32CO2)cc1 | 1.52
CC(C)C(CO)N1C(=O)[C@@H]2[C@H]3C(=O)OCC=C[C@H]3OC23C=CCN(C(C)C)C(=O)[C@@H]13 (stereo partly drawn) | 0.756
CCCCCN1CC=CC23O[C@@H]4/C=C\CCCOC(=O)C4[C@H]2C(=O)N(CCCO)[C@@H]3C1=O (stereo partly drawn) | 1.41
CCCC[C@@H]1C[C@H]1[C@@H](NC(=O)c1ccco1)c1ccc(C(=O)OC)cc1 | 0.807
C=CCOC(=O)[C@H]1[C@@H]2C(=O)O[C@@H](c3ccccc3)[C@@H](c3ccccc3)N2[C@@H](c2ccc(OCCOC(=O)[C@@H]3C[C@@H]4C(=O)N[C@@H](CCCCN(C)C)C(=O)N4[C@@H]3c3ccc(O)cc3)cc2)[C@]12C(=O)Nc1ccc(I)cc12 | -0.389
CN1C(=O)[C@]2(Cc3ccccc3)N=C(c3ccc(OCCCO)cc3)O[C@@H]2c2ccccc21 | 1.14
CN(C)CCCNC(=O)[C@@]1(c2ccc([N+](=O)[O-])cc2)CC(=O)N(C2CCCCC2)[C@@H]1c1ccc(CO)cc1I | 0.462
COCC(=C=CC[C@@H](O)c1ccccc1OCCO)C[C@@H](O)c1cc(Cl)cc(Cl)c1O | 0.495
